# About 83,000 compounds went through this panel and 20% of them were active in at least one assay; those are over-represented in the sample as a whole.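 Cell lines were cultured in 96-well plates, exposed to a single compound concentration, and assessed for percent growth 48 hours later.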 Values without a mark were called inactive. The source made the active and inactive calls. The calls were made as follows: active = growth percent below 10; inactive = the rest.
# Assays:
# Assay in all cases: NCI-60 one-dose screen, 48 h (100 = growth as untreated, 0 = no growth, -100 = all killed)
# HCT-15 colon = settings: 10 µM unless noted
# HT29 colon = settings: 10 µM unless noted
# SNB-75 CNS = settings: 10 µM unless noted
# SNB-19 CNS = settings: 10 µM unless noted
# U251 CNS = settings: 10 µM unless noted
# PC-3 prostate = settings: 10 µM unless noted
# SK-MEL-5 melanoma = settings: 10 µM unless noted
# UACC-62 melanoma = settings: 10 µM unless noted
# LOX IMVI melanoma = settings: 10 µM unless noted
# SK-MEL-28 melanoma = settings: 10 µM unless noted
# SK-MEL-2 melanoma = settings: 10 µM unless noted
# EKVX NSCLC = settings: 10 µM unless noted
# SN12C renal = settings: 10 µM unless noted
# TK-10 renal = settings: 10 µM unless noted
# ACHN renal = settings: 10 µM unless noted
# CAKI-1 renal = settings: 10 µM
# CCRF-CEM leukemia = settings: 10 µM unless noted
# MOLT-4 leukemia = settings: 10 µM unless noted
# UO-31 renal = settings: 10 µM unless noted
# A498 renal = settings: 10 µM unless noted
Compound,growth (HCT-15 colon),growth (HT29 colon),growth (SNB-75 CNS),growth (SNB-19 CNS),growth (U251 CNS),growth (PC-3 prostate),growth (SK-MEL-5 melanoma),growth (UACC-62 melanoma),growth (LOX IMVI melanoma),growth (SK-MEL-28 melanoma),growth (SK-MEL-2 melanoma),growth (EKVX NSCLC),growth (SN12C renal),growth (TK-10 renal),growth (ACHN renal),growth (CAKI-1 renal),growth (CCRF-CEM leukemia),growth (MOLT-4 leukemia),growth (UO-31 renal),growth (A498 renal)
CCOC(=O)c1c(NCC(=O)Nc2cccc([N+](=O)[O-])c2)sc2c1CCCC2,-42.4% (active),-71.5% (active),-48.6% (active),-17.3% (active),-26.5% (active),-34% (active),-98.4% (active),-90.3% (active),-73% (active),-80.2% (active),-43.2% (active),-22.7% (active),-28.9% (active),-33.2% (active),-60.9% (active),-20.2% (active),8.8% (active),5.22% (active),–,–
CCCCCCCCCC[C@@H](C)[C@@H]1CC(=O)N[C@H]([C@@H](C)O)C(=O)N[C@@H](C)C(=O)N[C@H](C)C(=O)N[C@@H](CCC(N)=O)C(=O)N[C@H](Cc2ccc(O)cc2)C(=O)N[C@@H](C(C)CC)C(=O)O1 (stereo partly drawn),101%,68.3%,52.5%,51.9%,51.6%,39%,48.1%,92.4%,71.2%,82.5%,65.5%,66.6%,66.5%,47.9%,98.3%,–,63.2%,41.1%,79.6%,64.3%
COc1cc(CNC(=O)Cc2ccccc2[N+](=O)[O-])ccc1OCC(=O)NO,105%,110%,95.6%,98.7%,106%,95.9%,103%,92.7%,100%,109%,104%,100%,99.5%,122%,103%,90.4%,102%,107%,–,–
CC1(C)CC[C@]2(C(=O)O)CC[C@]3(C)C(=CCC4[C@@]5(C)C[C@@H](O)[C@@H]6OC(c7cccc([N+](=O)[O-])c7)OC[C@@]6(C)C5CC[C@]43C)C2C1 (stereo partly drawn),37.6%,59%,84.4%,61.9%,41.5%,65%,64.5%,69.2%,42.7%,87.4%,88.5%,57.6%,62%,71.9%,39.4%,79.7%,44.4%,48.2%,–,–
Nc1cc(F)ccc1NC(=O)c1ccc(NC(=O)C/C=C/c2cccnc2)cn1,19.8%,11.4%,31.9%,31.7%,17.9%,36.9%,-58.1% (active),5.97% (active),16.6%,-9.71% (active),9.74% (active),49.7%,20.1%,22.3%,31.3%,33.9%,15.1%,24.7%,–,-13.2% (active)
O=c1c2c(O)cccc2oc2c3c(cc(O)c12)O[C@H]1OC=C[C@@H]31,87.8%,88.9%,85.7%,96.8%,92.9%,90.1%,81.1%,81%,87.4%,108%,95.5%,42.8%,92.6%,89.5%,74.9%,–,92.7%,88.5%,79.3%,89.1%
CC(=O)NC(C)(C)C(=O)N[C@@H](C)C(=O)NC(C)(C)C(=O)N[C@@H](C)C(=O)NC(C)(C)C(=O)N[C@@H](C)C(=O)N[C@@H](CCC(N)=O)C(=O)NC(C)(C)C(=O)N[C@H](C(=O)NC(C)(C)C(=O)NCC(=O)N[C@@H](CC(C)C)C(=O)NC(C)(C)C(=O)N1CCC[C@H]1C(=O)N[C@H](C(=O)NC(C)(C)C(=O)NC(C)(C)C(=O)N[C@@H](CCC(N)=O)C(=O)N[C@@H](CCC(N)=O)C(=O)N[C@H](CO)CC1CCCCC1)C(C)C)C(C)C,79.2% [5 µM],14.1% [5 µM],19.7% [5 µM],43.8% [5 µM],38.5% [5 µM],29.8% [5 µM],-33.6% [5 µM] (active),2.45% [5 µM] (active),27.1% [5 µM],-17.1% [5 µM] (active),5.52% [5 µM] (active),52% [5 µM],21.2% [5 µM],38.8% [5 µM],72.2% [5 µM],–,55.6% [5 µM],55.1% [5 µM],53.1% [5 µM],52.3% [5 µM]
CCCCCCNC(=O)Oc1ccc(/C(=C(\C)c2ccc(Cl)cc2)c2ccc(OCCN(C)C)cc2)cc1,7.58% (active),5.99% (active),75.8%,60.8%,46%,56%,47.9%,84.7%,-67.8% (active),75%,98%,60.5%,69.9%,88.9%,71.5%,70.4%,36%,13.4%,43.6%,–
CCCCCc1ccc(S(=O)(=O)N(C(C)=O)c2cccc(-c3csc(N(CCN4CCN(C)CC4)C(C)=O)n3)c2)cc1,-13.6% (active),-41.4% (active),64%,60.6%,-10.8% (active),62.5%,-97.7% (active),-71.4% (active),-92.1% (active),-85.8% (active),92.8%,61.8%,62.6%,99.2%,-10.5% (active),20.5%,4.61% (active),-9.16% (active),–,–
CC(C)=CCc1c2c(c(O)c3c1O[C@]14C(=C[C@@H]5C[C@H]1C(C)(C)O[C@@]4(C/C=C(/C)C(=O)O)C5=O)C3=O)CC(O)C(C)(C)O2 (stereo partly drawn),-41.6% (active),-8.66% (active),-25.7% (active),22.6%,-72.4% (active),7.46% (active),-96.6% (active),-26.1% (active),-95.4% (active),-13.7% (active),-71.3% (active),-32.5% (active),12.9%,–,-11% (active),–,5.72% (active),-7.09% (active),-57.1% (active),-75.6% (active)
CCOC(=O)C1=C(C)Nc2nc3ccccc3n2C1c1cccc(Br)c1 (stereo not drawn),48.5%,49.3%,53.9%,77.2%,88.8%,84.1%,80.4%,60.3%,82.3%,84.9%,89.9%,80.2%,95.1%,113%,88.9%,54.5%,–,69.3%,73.7%,–
Fc1ccc(-c2cc3nc(C(Cl)Cl)nc(-c4cccs4)n3n2)cc1,15.9%,4.52% (active),69.8%,9.61% (active),-3.12% (active),1.42% (active),92%,45.8%,94.8%,23.6%,87.7%,6.21% (active),64.5%,7.64% (active),-19.9% (active),-20.4% (active),86%,65.4%,–,-20.7% (active)
c1ccc(-c2c(-c3ccccc3)[n+](Cc3ccc4ccccc4c3)c(-c3ccccc3)n2Cc2ccc3ccccc3c2)cc1,-81.7% (active),-70.1% (active),-78.4% (active),-94.9% (active),-78.8% (active),-87.3% (active),-99.1% (active),-88.6% (active),-89.8% (active),-93.3% (active),-67.7% (active),-90.1% (active),-91.7% (active),-81.1% (active),-95.5% (active),-93.4% (active),-21.6% (active),-54.1% (active),-95.2% (active),–
C#CCOc1ccc(C(Nc2ccc(OC)cc2)c2nnnn2C2CCCCC2)cc1 (stereo not drawn),97.1%,101%,92.6%,93.3%,89.9%,93.8%,100%,73.4%,89.2%,109%,104%,87.4%,96.5%,112%,97.3%,76.5%,–,91.4%,80.4%,–
CCN1C(=O)N(CC)C2SC(N/N=C/C=C/c3ccccc3OC)=NC21 (stereo not drawn),13.7%,6.38% (active),18.8%,25.5%,18.1%,26.7%,13.2%,37.1%,5.74% (active),60.2%,51.5%,46.8%,28.6%,52.1%,29.9%,46.7%,11.3%,16.9%,40.2%,–
